This note sets out measurements from PubChem BioAssay AID1672 (Johns Hopkins Ion Channel Center, 2009).

The whole screen tested about 310,000 compounds, of which about 2,600 (0.84%) were called active. The full list was thinned out, with actives kept by preference. Unmarked numbers belong to inactive results.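 How the source made its calls: active means fluorescence ratio B-score at or below minus 3 SD of library scores, with starting-brightness B-score within 2 SD (cut at about -4.2 in these data); inactive means the rest.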

Chain of Inward rectifier potassium channel 2 (Mus musculus) (P35561 whole entry, looked up): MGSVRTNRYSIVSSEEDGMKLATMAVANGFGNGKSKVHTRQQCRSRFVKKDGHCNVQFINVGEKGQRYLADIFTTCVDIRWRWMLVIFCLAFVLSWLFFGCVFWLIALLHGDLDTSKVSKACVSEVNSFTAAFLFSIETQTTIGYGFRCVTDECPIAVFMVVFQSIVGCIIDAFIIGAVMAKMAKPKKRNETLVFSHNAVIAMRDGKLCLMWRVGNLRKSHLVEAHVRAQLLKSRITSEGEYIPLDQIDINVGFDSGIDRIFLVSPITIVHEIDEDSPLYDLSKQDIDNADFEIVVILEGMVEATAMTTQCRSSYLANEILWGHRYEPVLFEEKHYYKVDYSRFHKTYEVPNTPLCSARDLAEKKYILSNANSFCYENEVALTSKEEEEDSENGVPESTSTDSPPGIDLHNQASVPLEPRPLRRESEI

This assay addresses Inward rectifier potassium channel 2 (Mus musculus) (UniProt P35561). Kind of assay: inhibitors of mouse Kir2.1 inward-rectifier potassium channel (AID 1672).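 Further: channel flux triggered by added potassium and thallium sulfate stimulus; B-score of peak minus minimum fluorescence over baseline after thallium stimulus; more negative B-score means stronger Kir2.1 block with less thallium influx.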 The note with it: HEK293-Kir2.1, FluxOR thallium flux fluorescence; at 10 µM; stronger effect = lower value.
On to `Cc1cc(C)c(S(=O)(=O)NCC(c2ccc3c(c2)OCO3)N2CCOCC2)c(C)c1` (stereo unspecified), for which the B-score is -1.24.
For the molecule `CCCCn1c(N)c(N(CCOC)C(=O)c2cccc(S(=O)(=O)N(C)c3ccccc3)c2)c(=O)[nH]c1=O`, the B-score was -1.94.
In the case of `Cn1c(SCC(=O)N2CCCc3ccccc32)nc2ccccc2c1=O` it was -6.03 (active).
With `COc1ccc2oc(C(=O)OCC(=O)N(CC(C)C)c3c(N)n(Cc4ccccc4)c(=O)[nH]c3=O)c(C)c2c1` the figure was 0.5; with `CN(Cc1ccccc1)CC(O)COc1ccc(CNCc2cc3ccccc3s2)cc1` (stereo unspecified), -11.4 (active); with `Cc1ccc(NC(=O)CSc2nc(=O)n(CCN(C)C)c3c2CCCC3)c(C)c1`, -0.41.
With `Cc1ncc(CO)c(/C=N/NC(=O)c2cccc(S(=O)(=O)N3CCCC3)c2)c1O`, the B-score is -1.2.
With `O=C(Nc1cn(-c2ccccc2)nc1-c1ccccc1)c1ccccc1` the figure was 0; with `N=c1n(CCc2ccccc2)c2ccccc2n1Cc1ccccc1F`, -8.75 (active); with `C=CCC1(C(=O)N(C)Cc2ccccc2)CCN(C(=O)OC(C)(C)C)CC1`, 0.59.
Consider `CCCOc1ccc(C2c3c(oc4cc(C)c(C)cc4c3=O)C(=O)N2CCCN2CCOCC2)cc1` (stereo unspecified), for which the B-score is 0.6.
With `CCOc1ccc(C(C)=O)cc1COC(=O)CNC(=O)c1cccs1` the figure was -0.97.
Regarding `Cc1cc(=O)oc2cc(NC(=O)C(C)Oc3ccccc3)ccc12` (stereo unspecified), the B-score is 0.76.
In the case of `CSCC(=O)N1CCCC(C(=O)c2cc(F)ccc2F)C1` (stereo unspecified), the B-score was 1.27.
In the case of `CN(C1CCS(=O)(=O)C1)S(=O)(=O)c1ccc2ccccc2c1` (stereo unspecified) it was -2.88; in that of `COc1ccc(NC(=O)/C(Cl)=C(/Cl)S(=O)Cc2ccc(C)cc2)cn1` (stereo unspecified), -5.16 (active).
As for `COc1ccc(NC(=O)CN(C)C(=O)c2ccc(NC3CC3)c([N+](=O)[O-])c2)cc1`, the B-score was 0.91.
For the molecule `COc1ccc(CNC(=O)C(=O)N2CCC3(CC2)OCCN3S(=O)(=O)c2ccc(C)cc2)cc1`, the B-score is 0.4.
In the case of `COc1ccc(CN2CCC(c3nc4ccc(Cl)cc4[nH]3)CC2)cc1`, the B-score is -7.29 (active).
For `CN(Cc1nc2ccccc2s1)C(=O)c1ccc(F)cc1`, the B-score was 1.03.
In the case of `NS(=O)(=O)c1ccc(CCNC(=O)NC2CCCCC2)cc1` it was -0.34; in that of `CN(Cc1c(F)cccc1Cl)C(=O)CNC(=O)c1ccc2c(c1)OCO2`, 0.45; in that of `Cc1ccc(OCC(O)CN2CCN(CC(O)COc3ccc(C)cc3Cl)CC2)c(Cl)c1` (stereo unspecified), 0.66.
With `CC(C)(C)NCc1cc(Br)ccc1OC1CCCC1` the figure was -4.79 (active).
For `CCOc1ccc(C(=O)Nc2cc(Cl)ccc2-n2cncn2)cc1OC`, the B-score is -2.32.
As for `O=C(Oc1ccc(-c2nnco2)cc1)c1ccc(F)c(S(=O)(=O)N2CCOCC2)c1`, the B-score is 0.69.
In the case of `CCCCOC(=O)Cn1c(=O)n(CC(=O)OCCCC)c2cc(C)ccc21`, the B-score was -7 (active).
As to `Cn1c(CCCOc2ccc(Cl)cc2Cl)n[nH]c1=S`, the B-score was 1.02.
Take `CCc1ccc(C(=O)NNC(=O)C2CCN(c3ncnc4sc(C)c(C)c34)CC2)cc1`: the B-score was -1.35.
For `COCCCNC(=S)NC(=O)c1ccccc1`, the B-score was 0.
Turning to `CC(C)(C)S(=O)(=O)c1ccccc1-c1noc(-c2ccccc2)c1C(N)=O`, the B-score was -0.65.
As to `COc1cc2ccccc2cc1C(=O)Nc1ccncc1`, the B-score is -0.09.
Consider `Cc1ccc(S(=O)(=O)NCCC(=O)NC2CCN(Cc3ccccc3)CC2)cc1`, for which the B-score is -1.38.
Consider `CCN(CC)CCn1c2c(c(SCC(=O)Nc3nc4ccccc4s3)nc1=O)CCCC2`, for which the B-score was 0.03.
`CCn1c(COc2cccc(OC)c2)nnc1SCC(=O)N1CCOCC1`: the B-score was 0.86.
Regarding `CCN(CC)CCn1cnc2c1c(=O)[nH]c(=O)n2Cc1ccccc1`, the B-score was 0.13.
Turning to `CCN(CC)c1ccc(NC(=O)c2ccc(=O)[nH]c2)cc1S(=O)(=O)Nc1ccc(OC)cc1`, the B-score was 0.31.
Turning to `CC1CN(C(=O)COC(=O)c2cccc(NS(=O)(=O)c3ccccc3)c2)CC(C)O1` (stereo unspecified), the B-score is -4.76 (active).
Take `COc1ccc(C(CCNCc2ccccc2F)c2ccc(F)cc2)cc1` (stereo unspecified): the B-score was -9.19 (active).
Consider `CC(=O)N1CCN(C(=O)c2cc(-c3ccc(C)o3)nc3ccccc23)CC1`, for which the B-score was 0.63.
Turning to `Nc1ccccc1SCc1cc([N+](=O)[O-])cc2c1OCOC2`, the B-score is -4.96 (active).
In the case of `C=CCNC(=O)C1CC2c3ccccc3C1c1ccccc12` (stereo unspecified) it was -2.23.
`COc1ccccc1-c1nc(SC)n[nH]1`: the B-score is 0.18.
For the molecule `Cc1cc(Nc2ccc(Br)cc2)nc2ccccc12`, the B-score is -0.01.
With `c1ccc(Cc2ccc(OCCn3ccnc3)cc2)cc1`, the B-score is -1.84.
In the case of `CC(C)(C)n1nc(Cc2cccc3ccccc23)c(C#N)c1N` it was 0.39.
As for `O=C(COC(=O)c1cccs1)Nc1ccccc1Cl`, the B-score was -0.93.
`O=C(NC(Cc1ccccc1)C(=O)N1CCCC(C(F)(F)F)C1)c1ccccc1` (stereo unspecified): the B-score was -0.03.
On to `CCc1nnc(NS(=O)(=O)c2ccc(NC(=O)c3cccc(OC(F)(F)C(F)F)c3)cc2)s1`, for which the B-score was -0.69.
Regarding `c1ccc(-c2ccc(OCCN3CCOCC3)cc2)cc1`, the B-score was -0.1.
As to `Cc1ccc(C(=O)C(C)OC(=O)Cc2n[nH]c(=O)c3ccccc23)cc1C` (stereo unspecified), the B-score is -0.94.
In the case of `O=C(NC1CCCC1)C1CCN(C(=O)Nc2cccc(Cl)c2)CC1`, the B-score was -1.63.
As to `COc1ccc(N2CCN(C(=O)COC(=O)c3cccc(S(=O)(=O)Nc4ccccc4OC)c3)CC2)cc1`, the B-score was 0.61.
In the case of `CC(C)COc1ccc(C(=O)OCC(=O)NCCC2=CCCCC2)cc1` it was -0.32; in that of `CCn1c2ccccc2c2cc(NC(=O)CNC)ccc21`, -5.93 (active); in that of `Cc1ccn2c(=O)nc(SCC(=O)NCc3ccc(F)cc3)nc2c1`, -1.27.
As for `COc1ccc(-c2c(C#Cc3ccccc3)c3ccccc3n2C)cc1`, the B-score was 0.01.
As to `COc1ccc(CCNC(=O)C(=O)NCC2CCCN2S(=O)(=O)c2cccs2)cc1OC` (stereo unspecified), the B-score is -0.91.
For the molecule `Cn1cccc1-c1nc2ccccc2n1C`, the B-score is -0.13.
Regarding `COc1ccccc1NS(=O)(=O)c1ccc(C(=O)N2CCN(c3ccccc3O)CC2)cc1`, the B-score is -0.57.
As to `Cc1nnc(SCc2ccc(C(=O)c3ccc(Cl)cc3)o2)n1-c1ccccc1`, the B-score is -6.19 (active).
In the case of `CCC(Cc1ccccc1)NS(=O)(=O)c1ccc2c(c1)NC(=O)CS2` (stereo unspecified), the B-score is -7.18 (active).
For `O=C(Cc1ccc(S(=O)(=O)N2CCOCC2)s1)NCCOc1ccccc1F`, the B-score is -0.88.
For the molecule `c1ccc(C2CNCc3c2ccc2ccccc32)cc1` (stereo unspecified), the B-score is -11.2 (active).
For `NC(=O)c1cc(S(=O)(=O)NCCCc2ccco2)cs1`, the B-score is -1.45.
With `Cc1ccc(-c2nn(-c3ccccc3)cc2C(=O)NCCCN2CCCC2=O)cc1` the figure was -0.8; with `CC1CC(=O)Nc2ccccc2N1S(=O)(=O)c1cccs1` (stereo unspecified), -0.1; with `Cc1cccc(NC(=O)c2ccc(S(=O)(=O)N(C)CC3CCCO3)cc2)c1C` (stereo unspecified), 1.86.
With `O=C(NC(Nc1nc2ccc([N+](=O)[O-])cc2s1)(C(F)(F)F)C(F)(F)F)c1ccccc1` the figure was -10.5 (active); with `CN(CC(=O)Nc1cccc(F)c1)C(=O)C1=COCCO1`, -0.96; with `Cc1ccc(NC(=O)C2CC(=O)N(c3ccc4c(c3)OCCO4)C2)cc1S(=O)(=O)N1CCCCCC1` (stereo unspecified), -0.57.
With `COC(=O)c1ccc(NS(=O)(=O)c2cc3c4c(c2)C(C)C(=O)N4CCC3)cc1` (stereo unspecified) the figure was -0.99; with `Cc1noc(C)c1CSCC(=O)Nc1ccc(Br)cc1Cl`, 0.74.
Take `Cc1cccc(Nc2nc(NCCO)nc(N3CCCC3)n2)c1`: the B-score was 0.27.
With `COc1ccc(-c2n[nH]c(C)c2-c2ccccc2OC)c(O)c1` the figure was -2.01.
As to `COc1cc(N)c(Cl)cc1C(=O)OCC(=O)c1ccc2c(c1)NC(=O)CO2`, the B-score was 0.6.
In the case of `O=C(CCC1CCCCC1)Nc1cc(C(F)(F)F)ccc1N1CCOCC1` it was -0.88; in that of `O=C(NCc1ccccn1)Nc1ccc(Cl)cc1`, 0.46.
Turning to `O=C(NCCC1CCCCN1S(=O)(=O)c1ccc(Cl)cc1)C(=O)NCc1ccco1` (stereo unspecified), the B-score is 0.39.
Regarding `COc1ccc(NC(=S)NCCN2CCC(C)CC2)cc1`, the B-score is -1.95.
Take `COc1ccccc1CN(C)C(=O)c1cc2ccccc2o1`: the B-score was -0.72.
Turning to `COc1cccc(CC2(CO)CCCN(CC3=Cc4cc(OC)ccc4OC3)C2)c1` (stereo unspecified), the B-score was 0.68.
With `COc1ccccc1CN1CCN(C(c2ccccc2)c2ccccc2)CC1` the figure was -0.07.
With `COCOc1cc(O)c(C(=O)/C=C/c2ccc(OCOC)c(OCOC)c2)c(OCOC)c1`, the B-score was 1.19.
Take `CCCCCCCCCCOC(=O)Cn1c(COc2cccc(OC)c2)[n+](C)c2ccccc21`: the B-score was -8.13 (active).
Turning to `O=C(O)C1CC=CCC1C(=O)Nc1ccccc1C(=O)N1CCN(c2ccccc2)CC1` (stereo unspecified), the B-score was -0.23.
Consider `Cc1c(NC(=O)C(C)OC(=O)c2c3c(nc4ccccc24)CCC(C)C3)c(=O)n(-c2ccccc2)n1C` (stereo unspecified), for which the B-score is 0.01.
Turning to `COc1ccnc2c1c(=O)n(Cc1cccc(F)c1)c(=O)n2C`, the B-score is 0.78.
For the molecule `O=C(NCCCc1ccccc1)C(=O)NCC1OCCN1S(=O)(=O)c1ccccc1` (stereo unspecified), the B-score was 0.45.
As to `CCC(C)N(C(=O)COC(=O)c1nc(Cl)ccc1Cl)C1CCS(=O)(=O)C1` (stereo unspecified), the B-score was -0.16.
For the molecule `CC(OC(=O)C1CC(=O)N(Cc2ccccc2)C1)C(=O)Nc1ccccc1[N+](=O)[O-]` (stereo unspecified), the B-score was -1.36.
